Data as given in the supplement of paper PMC6555819.

test system: LXRb:RXRa (NR concentration 270 nM, RXRa partner concentration 90 nM); assay: PBM binding z-score (relative to random genomic background probes); higher = stronger binding; sequences stand for … in GC…GCGATTGACAGCGTAGAATGAAGG
In short: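 The probes on custom Agilent 4×180K protein-binding microarrays were double-stranded, with 34-nt variable regions bearing direct-repeat seeds, single-nucleotide variants, half-site ablations and random human genomic background sequences. Incubation lasted 1 h with ligand-free nuclear receptor dimers in PBS pH 7.4, 2% milk, 0.02% Triton X-100, 1 mM DTT, 0.2 mg/mL BSA and 0.4 mg/ml salmon testes DNA. Antibodies against each partner (one per run) detected bound dimers, and fluorescence scans were regression-normalized. Binding z-scores take the random background probes as reference.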

Row | Sequence | PBM binding z-score
1 | TATACAGGGTCAAAGGGCAGAGTACGAATGTCGA | 5.44
2 | CGTCCAAGGTCAAAGGTCAGGGAAGAGATGACGG | 6.96
3 | CAAACTAGGTCACCGGAAGGTCAAAGTTCGCATG | 5.3
4 | TAGCCTAGGTTATGCGGGCCAGTATAGTGTCGGC | -0.71
5 | CCTACTGGGCCAAAAAGGCCATTGATGCCGATAA | -0.244
6 | CGAACTAGGTCAAAGGCCAGTGAAAGGCGACGTA | 1.81
7 | ATCTCTAGGTTAAAGTTCAGTGAATCCCGAGGAT | 2.61
8 | CCGACTGGGGCAAAGGTTACGATACTCAGTACGA | 2
9 | ACTCGGAGGACAGAGGTCAGAGCTACGCCAGTGA | 2.62
10 | CAAACTAGGTCACAGAGGTCAAAGTTCGTGCGTA | 6.7
11 | CCAGACAGGTGAAAGGTCACTCAGTCTGGTACGC | 4.91
12 | CAATCTAGGTCACAGAGGTCAAAGTCCGTGCGTA | 6.3
13 | ACTAGCAGGTCAAGGGTCACTCAAGATTAGTCCG | 4.88
14 | CATACACGGTCAGCTAGGCCAGAGTAGGGACGGC | -0.523
15 | GCTTCCGGGTCAAAGGTTATAGCATGAATAGAAT | 5.76
16 | TCAGATAGGTAAAGGTGAAAGTCGAACGATATGA | 1.3
17 | ATATGTAGGTCAGGGTCATTCAGAAAGTAGGGAA | 5.11
18 | CTAACTAGGTCACCGGAAGGTCAAAGTCCGCATG | 5.57
19 | CGTCCAAGGTCAGCAGGTGAGTGAAAGCGACGTG | 2.08
20 | TCTAGTAGGTCACGGAGGTCACACACGACGGGTA | 5.56
21 | TCATATAGGTAATAAAGGTGAAAGTCGGCATCTA | 1.79
22 | CAAAATAGGTCAAGGTCAAAGTCGGTTTGTGCCA | 5.22
